# Compound activity (PubChem)
# Hits are enriched below; roughly 2.4% of the tested compounds scored in any of these assays.
# D2 antag – HTS Assay for Allosteric Antagonists of the Human D2 Dopamine Receptor: Primary Screen for Antagonists; D(2) dopamine receptor (Homo sapiens), P14416; HEK293 TREx D2 cells, calcium flux, dopamine EC80; inhibition, % at 10 µM; 340,000 tested, 2% active; in the data active = inhibition above about 30%; inactive = below that, where a call was filed; also: 0% is about no effect
#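 Antagonism is scored as inhibition of an EC80 dopamine-evoked calcium signal in a force-coupled, tetracycline-inducible HEK293 T-REx D2 line, with compound present 180 s before agonist.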
# D2 PAM-1 – Beta-Arrestin HTS for Positive Allosteric Modulators of the Human D2 Dopamine Receptor: Potentiators. DiscoveRx D2 beta-arrestin cells, luminescence, 90 min; 100% = 57 uM dopamine signal. D(2) dopamine receptor (Homo sapiens), P14416. potentiation, % (no concentration beside the values). 360,000 tested, 0.23% active. AID 624464, 2012; in the data active = potentiation above about 50%; inconclusive = mostly about 30% to 49%
#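 PathHunter beta-arrestin assay in DiscoveRx D2 cells. Compounds were added with an EC20 of dopamine (50 nM final) for 90 min at 37 deg C. Luminescence was read 1 h after detection reagent, with 57 uM dopamine as the EC100 control.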
# D2 ag-1 – Beta-Arrestin HTS for Positive Allosteric Modulators of the Human D2 Dopamine Receptor: Agonists. 360,000 tested, 0.084% active. D(2) dopamine receptor (Homo sapiens), P14416. DiscoveRx PathHunter D2 beta-arrestin, luminescence, 90 min; 100% = 57 uM dopamine signal. activation, % (concentration not given with the values); in the data active = activation above about 40%; inconclusive = between about 15% and that limit
#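 DiscoveRx PathHunter D2 beta-arrestin cells (2,100/well) attached overnight, then compound-stimulated 90 min at 37 C in HBSS/10 mM HEPES/0.1% Tween-20 buffer; beta-galactosidase complementation read by luminescence after 1 h at ambient temperature. Dopamine 57 uM final (EC100) as control.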
# D2 PAM-2 – HTS Assay for Positive Allosteric Modulators of the Human D2 Dopamine Receptor: Primary Screen for Potentiators. HEK293 T-REx D2, calcium flux, EC20 dopamine potentiation. 340,000 tested, 0.34% active. potentiation, % at 10 µM. D(2) dopamine receptor (Homo sapiens), P14416;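 active = potentiation over 3 SD above the plate norm, cut at about 30% in these data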; also: 0% is about no effect
#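 Potentiation of an EC20 dopamine calcium response is measured in a force-coupled, tetracycline-inducible Hek293 Trex D2 line. Compound-only kinetic reads over 180 s flag agonists before dopamine addition.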
# D2 ag-2 – HTS Assay for Allosteric Agonists of the Human D2 Dopamine Receptor: Primary Screen for Agonists | HEK293 T-REx D2 cells, calcium flux agonist mode | activation, % at 2 µM | 340,000 tested, 0.53% active;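 active = activation over 3 SD above normal in the single-dose calcium agonist read, cut at about 30% in these data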; also: 0% is about no effect
#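 In this primary screen, compounds producing a positive calcium signal within 180 s of addition to tetracycline-induced, force-coupled HEK293 Trex D2 cells are flagged; cells are dye-loaded with a no-wash calcium kit beforehand.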
# D3 arrestin ag – qHTS of D3 Dopamine Receptor Agonist: D3 Dopamine Receptor B-arrestin Agonist Confirmatory Assay; 2,300 tested, 4% active; AID 720506, 2013; Potency, µM (doses to about 76.9 µM), inactives show top-dose activation, hits mostly activators; shares compounds with D2 ag-2; DiscoveRx D3 beta-arrestin cells, luminescence, 90 min;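 also: potency is read from the fitted curve at half-maximal effect; 100% = dopamine control response; nearly all actives have a fitted effect of over 70% in size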
# Target sequence (P35462 whole entry, looked up): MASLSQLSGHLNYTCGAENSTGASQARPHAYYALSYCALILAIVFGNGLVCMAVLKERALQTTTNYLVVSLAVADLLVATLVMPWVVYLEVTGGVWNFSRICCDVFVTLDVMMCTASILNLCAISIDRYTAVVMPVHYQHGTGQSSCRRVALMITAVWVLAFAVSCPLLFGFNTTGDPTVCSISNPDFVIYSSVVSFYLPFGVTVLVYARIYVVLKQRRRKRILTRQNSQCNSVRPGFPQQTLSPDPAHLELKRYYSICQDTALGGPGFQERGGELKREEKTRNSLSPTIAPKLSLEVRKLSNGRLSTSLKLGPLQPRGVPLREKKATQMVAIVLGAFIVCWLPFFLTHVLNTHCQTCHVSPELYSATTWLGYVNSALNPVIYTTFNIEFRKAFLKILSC
# D2 ag-3 – qHTS of D3 Dopamine Receptor Agonist: D2 Dopamine Receptor B-arrestin Agonist Counterscreen | 2,300 tested, 5.9% active | DiscoveRx PathHunter D2 beta-arrestin, luminescence, 90 min; response scale: percent relative to full dopamine signal | Potency, µM (highest dose often 76.9 µM), for the others: top-dose activation, most hits filed as activators | shares compounds with D2 ag-2; also: potency is read from the fitted curve at half-maximal effect; % of control where 0% means no effect; nearly all actives have a fitted effect of over 70% in size
# Numbers without * were called inactive; ? = inconclusive; · = not tested or not shown. Unless noted, calls follow the shape of the dose curve; as a rule, active = well fitted activation curve with a large enough effect; inconclusive = small, poorly fitted or top-dose-only effect; inactive = flat fitted curve, though single readings scatter.
SMILES,D2 antag,D2 PAM-1,D2 ag-1,D2 PAM-2,D2 ag-2,D3 arrestin ag,D2 ag-3
CC1=NN(C(N)=S)C(=O)C1N=Nc1ccccc1Cl (stereo not given),-9,-1,-6,6,1,·,·
Cc1ccccc1-n1nnnc1Sc1nnnn1-c1ccccc1,12,-10,-1,2,0,·,·
CCOC(=O)C1CCN(Cc2cccc(OC)c2)CC1,44*,-3,?,-27,76*,-16%,24%
Clc1ccccc1CN1CCc2nc(N3CCN(c4ncccn4)CC3)ncc2C1,·,·,·,-7,22,·,·
COc1ccc(C)cc1S(=O)(=O)NCCC1=CCCCC1,18,-17,-3,7,1,·,·
Cn1ccnc1SCC(=O)Nc1ccc([N+](=O)[O-])cn1,8,-16,-3,2,3,·,·
COc1ccc(C)cc1NC(=O)C(NS(=O)(=O)c1cccs1)c1ccccc1 (stereo not given),·,·,·,0,·,·,·
CCN(CC)S(=O)(=O)c1ccc(/C=C/C(=O)N(c2ccccn2)C2CCCCC2)cc1,-2,-8,0,1,2,·,·
CCOc1ccc(OCC)c(NC(=O)c2ccc(-c3ccccc3)s2)c1,·,·,·,-6,0,·,·
COc1ccc(-c2nc(CNC(=O)NC3CCCCC3)c(C)o2)c(OC)c1,·,·,·,3,1,·,·
CC(C)(CO)NS(=O)(=O)c1ccc2c(c1)Cc1cc(S(=O)(=O)NC(C)(C)CO)ccc1-2,22,-4,6,-3,-2,13%,3%
Cc1ccc(C(=O)CN2CCN(c3ccccn3)CC2)c(C)c1,·,4,?,·,·,?,?
OC(CNCC1COc2ccccc2O1)COc1ccccc1F (stereo not given),96*,-16,0,-36,78*,17%,10%
O=C(Nc1ccccc1C(F)(F)F)C1CCN(S(=O)(=O)c2ccccc2)CC1,·,·,·,8,·,·,·
Cc1ccc2nc(Cl)c3cc(C(=O)N4CCCC(C)C4)sc3c2c1 (stereo not given),·,·,·,-1,-1,·,·
Cc1ccccc1NC(=O)Cc1nc(COC(=O)COc2ccccc2C(C)C)cs1,29,-1,-3,5,2,·,·
CCOCC(=O)Nc1nc2ccc(OC)cc2s1,2,-22,-2,·,1,·,·
COC(=O)C(CCSC)Nc1ncnc2onc(-c3ccc(F)cc3)c12 (stereo not given),·,·,·,1,-1,·,·
O=C(NNC(=S)Nc1cccc(C(F)(F)F)c1)c1ccncc1,·,-27,-5,·,·,·,·
C/C(=N\NC(=O)c1nnn(-c2nonc2N)c1-c1ccc2c(c1)OCO2)c1cccs1,37*,-5,-1,7,32*,-2%,-3%
COC(=O)[C@@]1(Cc2ccc(OC)cc2)[C@@H]2C(=CC(=O)[C@H]2CC(=O)C(=O)N(C)C)CN1C(=O)c1ccccc1,-11,1,-2,5,1,·,·
O=C(CCNS(=O)(=O)c1ccc(Br)cc1)NCc1cccs1,-2,0,-2,11,-2,·,·
O=C(O)CCCC(=O)Nc1nc(-c2ccccc2)cs1,-4,-2,-3,-9,-1,·,·
